Experimental findings from PubChem BioAssay (NCI) are described below.

Holding throughout (assay): NCI-60 one-dose screen, 48 h (100 = growth as untreated, 0 = no growth, -100 = all killed)
Holding throughout (settings): 10 µM unless noted

In test [1] the test system is HCT-15 colon.
Test [2] relates to HT29 colon.
The subject of test [3] is SNB-75 CNS.
Test [4] has as its system SNB-19 CNS.
Test [5] relates to U251 CNS.
For test [6], the system named is PC-3 prostate.
Test [7] concerns SK-MEL-5 melanoma.
For test [8], the system named is UACC-62 melanoma.
In test [9] the test system is LOX IMVI melanoma.
Test [10] has as its system SK-MEL-28 melanoma.
The test system of test [11] is SK-MEL-2 melanoma.
Test [12] concerns EKVX NSCLC.
Test [13] concerns SN12C renal.
Test [14] deals with UO-31 renal.
Test [15] relates to TK-10 renal.
The test system of test [16] is ACHN renal.
The test system of test [17] is CAKI-1 renal.
Test [18] concerns A498 renal.
Test [19] deals with CCRF-CEM leukemia.
Test [20] relates to MOLT-4 leukemia.

SMILES strings stand for the structures. Compounds without any hit were thinned out: in the full panel of roughly 83,000, 20% have a hit.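 48-hour exposure, single concentration, 96-well plates; percent growth endpoint where 0 means no net growth. Active: below 10.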 Unmarked numbers belong to inactive results. The source made the active and inactive calls.

In the case of `Oc1ccc(CCl)c2cccnc12`, the growth in [1] was 36.6%; in test [2], 104%; in test [3], 64.7%; in [4], 80.6%; in test [5], 59.7%; in test [6], 83.6%. Further, the growth is 89.9% in test [7]; 100% in test [8]; 55% in test [9]; 82.9% in test [10]; 81.2% in [11]; 51.6% in test [12]. For the same molecule, the growth is 77% in [13]; 45.3% in test [14]; 104% in test [15]; 64.1% in test [16]; 88.8% in test [17]; 101% in [18]. The growth is 31.8% in [19] and 82.6% in test [20].
With `C/C(=C(/c1ccccc1)c1ccc(N2C(=O)c3cccc4c(N5CCN(C)CC5)ccc(c34)C2=O)cc1)c1ccccc1`, the growth in test [1] is 56.8%; in test [2] it was 24.8%; in [3], 98.1%; in [4] it was 88.9%; in test [5], 75.4%; in test [6], 61.4%. The growth in test [7] was 76.3%; in test [8], 73.5%; in [9] it was 24.6%; in test [10], 88.4%; in [11] it was 116%; in test [12] it was 62.4%. The growth is 77.2% in test [13]; 66.9% in [14]; 114% in [15]; 89.5% in [16]; 86.7% in test [17]; 86.3% in test [18]. Moreover, the growth in test [19] was 58%; in test [20], 54.3%.
`CC1=NN(c2ccc(S(=O)(=O)O)cc2)C(=O)C1N=Nc1ccc(-c2ccc(N=Nc3ccc(OS(=O)(=O)c4ccc(C)cc4)cc3)c(S(=O)(=O)O)c2)cc1` (stereo not given): the growth was 82.8% in test [1]; 93.3% in test [2]; 78.8% in test [3]; 104% in test [4]; 96.2% in test [5]; 86.3% in test [6]. The growth is 104% in test [7]; 92% in test [8]; 69.4% in [9]; 103% in test [10]; 78.8% in test [11]; 107% in [12]. The growth is 93.6% in [13]; 69.8% in test [14]; 97.2% in test [15]; 102% in test [16]; 100% in test [17]; 95.2% in [18]. Moreover, the growth in [19] is 67.8%; in test [20], 84.3%.
Regarding `Clc1ccc(C(/C=C/c2sc(Cl)nc2Cl)=N/Nc2cc(Cl)cc(Cl)c2)cc1`, the growth in test [1] was 105%; in [2], 103%; in test [3], 101%; in test [4] it was 96.4%; in test [5], 101%; in test [6], 96.7%. Further, the growth was 103% in [7]; 88.6% in [8]; 98.4% in [9]; 105% in test [10]; 106% in test [11]; 103% in test [12]. Also, the growth in test [13] was 100%; in test [14] it was 83%; in test [15], 119%; in test [16] it was 102%; in [17] it was 98.2%; in test [18], 101%. The growth was 94.5% in test [19] and 96.6% in test [20].
With `COc1ccc(-c2cc(-c3cc(OC)c(OC)c(OC)c3)nc(N3CCOCC3)c2C#N)cc1`, the growth in [1] was 66.6%; in [2] it was 76.1%; in test [3], 72.3%; in [4], 86.7%; in [5] it was 64.5%; in test [6], 62.7%. Further, the growth in test [7] is 75.3%; in [8], 57.5%; in test [9] it was 74.7%; in [10], 56.8%; in [11], 76.1%; in [12] it was 64.9%. The growth in test [13] is 81%; in test [14] it was 63.7%; in test [15], 100%; in [16], 68.3%; in [17], -22.7% (active); in test [18] it was 76.7%. Also, the growth was 89.9% in test [19] and 56.7% in [20].
For `C=CCc1cc(C)ccc1NC(C(=O)NCC(=O)OC)c1ccccc1` (stereo not given), the growth in [1] was 91.8%; in test [2], 98.4%; in test [3], 88.9%; in test [4], 105%; in test [5], 97.8%; in test [6], 89.1%. In addition, the growth in test [7] is 102%; in test [8] it was 95.4%; in test [9], 103%; in test [10], 101%; in test [11] it was 96.4%; in test [12], 93.9%. Besides, the growth in [13] is 91.4%; in test [14] it was 80.6%; in test [15], 106%; in [16], 98.5%; in test [17], 88.1%; in test [18] it was 94.6%. The growth was 105% in test [19] and 97.1% in test [20].
On to `Cc1ccccc1C(=O)NN`, for which the growth was 106% in test [1]; 98.9% in test [2]; 91.1% in test [3]; 105% in test [4]; 104% in test [5]; 92.8% in [6]. Further, the growth was 119% in [7]; 101% in test [8]; 109% in test [9]; 115% in [10]; 99.9% in [11]; 108% in test [12]. Moreover, the growth in test [13] is 108%; in test [14], 70.7%; in test [15], 105%; in [16], 106%; in test [17], 98.3%; in test [18], 117%. In addition, the figures for the growth in [19] and in test [20] were 100% and 92.3%, respectively.
As for `COc1cc(-c2nc3sccn3c2-c2ccnc(NCCCNS(=O)(=O)c3ccc(F)cc3)n2)ccc1F`, the growth in [1] was 44.8%; in test [2], 61%; in test [3], 59.9%; in test [4] it was 96.3%; in [5] it was 91.4%; in test [6], 46.8%. Further, the growth in [7] was 40.7%; in [8], 29.7%; in [9], 48.3%; in [10], 73.9%; in test [11], 69.6%; in [12], 83.6%. The growth in test [13] was 62.1%; in test [14], 48.6%; in test [15], 118%; in test [16] it was 60.7%; in [17], 61.1%; in test [18], 96.7%. Moreover, the growth in test [19] was 24.7%; in [20], 47.7%.
